# Target: LASP1
# Assay: pooled miR-30 sensor sort-seq; sequence = guide strand
# Conditions: shRNA
row,Sequence,sensor-assay potency score (higher = more potent)
1,TTCAGTGTCATCTTGCAGGTCT,0.744
2,TATATTACTGATCTGGTCCTGG,0.21
3,ATGTTCAGTGTCATCTTGCAGG,-1.2
4,TATTTTATATTACTGATCTGGT,-0.425
5,TACACGATCTTGCCGCACCGGG,-1.34
6,TTTATGCCAGAACTTATCCAGA,-1.03
7,TTTTATATTACTGATCTGGTCC,-0.194
8,TTGCAGTAGGGCTTCTTCTCGT,-0.401
9,TACGCTGAAACCTTTGCCCTTG,0.0341
10,TTGTAGCGCACCTGACTCTGGA,-0.666
11,TTATATTACTGATCTGGTCCTG,0.57
12,TTCATGTTCAGTGTCATCTTGC,0.197

# Target: LASS1
# Assay: as above
# Conditions: shRNA
row,Sequence,sensor-assay potency score (higher = more potent)
1,TTGAAGAAGAAGTAGAAGGGGA,0.612
2,TCGTAGAAGACAGATGGTGGGT,-0.363
3,TAGCGTAGCGTAGATGGAGTGG,-0.207
4,TAGTCGGTGCCAAACAGCAGGT,-1.18
5,TGTCCATGTATAGCGTAGCGTA,-1.61
6,TTGAAGTAAATGTTGAGCTTGG,0.853
7,TAGAAGAGAAACTTCCAAGCGC,0.296
8,TGGAGCAGCATGACCACCGAGT,-1.27
9,TAGGCACTGTAGCTCCAGCTGC,-1.01
10,TAGAGGCGGAACCAGAACCAGC,-1.74
11,AAACTTCCAAGCGCTCTCGGGC,-0.904
12,TATAGCGTAGCGTAGATGGAGT,-0.396

# Reference: the OligoGym collection
